IL1B secr inh = inhibitors of inflammasome signaling (IL-1 beta secretion) | activity change, % at 57.5 µM | 360,000 compounds, 4.7% hits | THP-1 LPS/ATP IL-1B secretion, AlphaLISA, 16 h; hits give low values; in the data active = activity change below about -50%; inconclusive = mostly about -30% to -49%; also: % is scaled to controls: 0 for no effect and ±100 for the full control effect
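THP-1 cells pretreated 1 hr with compounds (up to 57.5 uM final), then stimulated with LPS (250 ng/mL final) plus ATP (1.25 mM final); secreted IL-1B measured by AlphaLISA after 16 hr, decreased signal indicating inhibition.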
HepG2 viability = counter-screen for TGF-b inhibitors: cytotoxicity in HepG2 cells; HepG2 CAGA-GFP viability, ATP luminescence, 18 h; AID 588856; 410,000 compounds, 0.76% hits; Potency, µM (doses to about 46.1 µM), for inactives: at the highest dose activity change, negative = cytotoxicity, hits mostly cytotoxic; also: potency is read from the fitted curve at half-maximal effect
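CellTiter-Glo luminescence gave cytotoxicity after 18 hours at 37 degrees C. The cells were HepG2 CAGA-GFP in 1% FBS DMEM, stimulated with 500 pg/mL TGF-beta after compound addition. %Activity was normalised to no-cell wells (complete cell-killing) and DMSO (no toxicity), and curves were fitted and classified.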
TDP1 cell noCPT = qHTS for Inhibitors of human tyrosyl-DNA phosphodiesterase 1 (TDP1): qHTS in cells in absence of CPT; DT40 Tdp1-/- hTDP1 cells, no CPT, ATP luminescence, 48 h; 420,000 compounds, 15% hits; Potency, µM (top dose mostly 46.2 µM), inactives show at the top dose activity change, negative = growth inhibition, usual class: inhibitors; also: potency is read from the fitted curve at half-maximal effect; % is scaled to controls: 0 for no effect and ±100 for the full control effect; nearly all actives have a fitted effect of over 55% in size
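Stably hTDP1-transfected Tdp1-null chicken DT40 cells were treated with library compounds minus camptothecin and grown for at least 48 hr at 37 °C, after which cellular ATP was quantified by luminescence.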
TGFb SMAD3 inh = inhibitors of TGF-b signaling. Potency, µM (series often up to 46.1 µM), without a hit: top-dose activity, negative = inhibition, most hits filed as inhibitors. HepG2 CAGA-GFP TGF-b/SMAD3 reporter, GFP fluorescence, 18 h; TGF-beta stimulated, 500 pg/mL final. 410,000 compounds, 1.2% hits; also: potency is read from the fitted curve at half-maximal effect; % is scaled to controls: 0 for no effect and ±100 for the full control effect; nearly all actives have a fitted effect of over 65% in size
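HEPG2 CAGA-GFP cells (1000/well, DMEM with 1% FBS) were pre-incubated 2 h at 37 degrees C, given compound by pin tool, then stimulated with TGF-beta at 500 pg/mL final for 18 h before per-cell GFP fluorescence imaging.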
TDP1 cell CPT = growth inhibition of DT40 Tdp1-/-;hTDP1 cells with camptothecin (screen for TDP1 inhibitors); Potency, µM (doses to about 46.2 µM), inactives show at the top dose activity change, negative = growth inhibition, most hits filed as inhibitors; 420,000 compounds, 12% hits; chicken DT40 Tdp1-/-;hTDP1 cells + 20 nM CPT, ATP luminescence, 48 h; also: potency is read from the fitted curve at half-maximal effect; % is scaled to controls: 0 for no effect and ±100 for the full control effect; nearly all actives have a fitted effect of over 55% in size
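Cell growth measured by CellTiter-Glo luminescence after a minimum 48 h, 37 C compound exposure with 20 nM CPT in Tdp1-knockout DT40 cells stably expressing hTDP1, seeded 400/well; qHTS titration format.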
S-ASM inh = inhibitors of human secretory acid sphingomyelinase. AID 504937. Potency, µM (series often up to 57.5 µM), without a hit: top-dose activity change, negative = inhibition, usual class: inhibitors. placental ASM, HMU-PC fluorogenic substrate, 60 min. 340,000 compounds, 0.006% hits. P17405; also: potency is read from the fitted curve at half-maximal effect
Target sequence (P17405 47-631 limits assumed): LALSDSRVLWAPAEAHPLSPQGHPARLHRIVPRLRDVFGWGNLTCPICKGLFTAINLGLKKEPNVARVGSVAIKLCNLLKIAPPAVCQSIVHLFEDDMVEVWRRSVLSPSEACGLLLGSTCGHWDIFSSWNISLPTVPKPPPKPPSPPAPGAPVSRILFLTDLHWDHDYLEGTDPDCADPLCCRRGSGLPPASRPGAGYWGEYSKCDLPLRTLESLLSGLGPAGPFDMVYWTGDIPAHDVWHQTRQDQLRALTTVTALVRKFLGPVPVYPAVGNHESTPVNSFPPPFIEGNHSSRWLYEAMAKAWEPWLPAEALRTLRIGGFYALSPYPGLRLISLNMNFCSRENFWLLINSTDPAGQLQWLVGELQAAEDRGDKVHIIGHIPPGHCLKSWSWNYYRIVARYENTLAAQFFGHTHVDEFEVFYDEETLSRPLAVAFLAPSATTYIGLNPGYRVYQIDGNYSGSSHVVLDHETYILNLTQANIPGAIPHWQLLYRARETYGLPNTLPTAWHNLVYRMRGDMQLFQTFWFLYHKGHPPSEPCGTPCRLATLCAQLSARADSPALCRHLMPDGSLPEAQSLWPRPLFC
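qHTS format. ASM enzyme prepared from human placenta hydrolyses the fluorogenic substrate HMU-PC0 (9 uM final) over 60 min at 37 °C after a 10 min compound preincubation.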
* marks the source's active call; other numbers are inactive results; i = inactive; ? = inconclusive; · = not tested or not shown; [ ] = another dose, or the depositor's remark. The list is not random: actives were taken first. Their share in the collection is about 19%. Unless noted, calls follow the shape of the dose curve; as a rule, active = well fitted curve in the direction sought with a large enough effect; inconclusive = small, poorly fitted or top-dose-only effect, or another doubt; inactive = no such curve, though single readings can be large; an effect the other way counts as inactive or inconclusive.

SMILES	IL1B secr inh	HepG2 viability	TDP1 cell noCPT	TGFb SMAD3 inh	TDP1 cell CPT	S-ASM inh
CCN1CCN(C(c2cccs2)C(C)NS(=O)(=O)c2ccc(Br)cc2)CC1 (configuration not stated)	-4.4	-3.3%	25.9µM*	2.5%	?	3.0%
Cc1ccc(NC(=O)c2cccc(N3C(=O)C4C5C=CC(C5)C4C3=O)c2)cc1C (configuration not stated)	-22.8	-13.3%	20.6µM*	3.6%	23.1µM*	1.8%
CC(=O)Nc1ccc(S(=O)(=O)Nc2c(C)n(C)n(-c3ccccc3)c2=O)cc1	7.6	-32.1%	-14.0%	-21.9%	-1.4%	-1.2%
CCc1nc2c(OCCC3CCCCC3)cccn2c1N(C)C(=O)CC(C)C	?	-99.2%	10.3µM*	?	20.6µM*	·
O/N=C1/CC/C(=N\O)c2nn(-c3ccccc3)nc21	-64.9*	-26.9%	9.2µM*	5.0%	14.6µM*	-0.8%
Cc1ccc2oc(-c3ccc(C)c(NC(=O)COc4ccc(Cl)cc4)c3)nc2c1	·	-9.5%	-16.1%	5.4%	-29.0%	·
CCOc1ccc(-c2[nH]ncc2Oc2ccccc2OC)c(O)c1	-19.6	-48.9%	?	?	-24.3%	-11.2%
C[C@@H]1CCCCO[C@H](CN(C)C(=O)c2ccccc2)[C@@H](C)CN([C@H](C)CO)C(=O)c2cc(NC(=O)c3ccncc3)ccc2O1	18.9	-2.3%	12.2%	4.9%	7.9%	·
COc1cnc(-c2ccccn2)nc1Sc1ccc(F)cc1	1.1	-27.0%	0.517µM*	-29.4%	0.581µM*	-1.3%
Cc1ccc(NC(=C(C#N)C#N)c2ccccc2)cc1	1.5	-10.5%	11.6µM*	-7.4%	?	·
CCCN(CCC)C(=O)CSc1nc2ccccc2c(=O)n1Cc1ccco1	·	-2.3%	20.6µM*	·	18.4µM*	·
Cc1cccc(N2CCN(S(=O)(=O)c3ccc(Cl)nc3)CC2C)c1 (configuration not stated)	-27.8	-15.9%	-6.5%	9.2%	13.2%	1.7%
CC(C)c1nnc(NC(=O)CCc2ccccc2)s1	-1.8	-14.1%	10.2%	2.5%	2.8%	-1.8%
COc1ccc(-c2cc3nc(-c4ccccc4)cc(N4CCC(O)CC4)n3n2)cc1	-151.5*	-1.2%	?	?	?	i
C=CCc1ccccc1OCC(O)CN1CCN(c2ccc(OC)cc2)CC1 (configuration not stated)	-22.5	-42.8%	?	-18.1%	16.4µM*	1.6%
CC(=O)c1cc(CN2CCN(Cc3ccc(C)cc3)C(CCO)C2)cs1 (configuration not stated)	-24.0	-15.4%	?	-2.3%	-12.8%	9.6%
CC(C)(C)C(=O)OCC(=O)[C@H]1CC[C@H]2[C@@H]3CCC4=CC(=O)CC[C@]4(C)[C@H]3CC[C@]12C	·	·	1.2%	·	5.7%	·
CCN1CCC(NC(=O)Nc2cc(Cl)ccc2OC)CC1	-0.5	-6.1%	-27.2%	-6.9%	-3.5%	0.1%
Cc1ccc(S(=O)(=O)n2nc(-c3ccc(Cl)cc3)nc2NCc2ccc(F)cc2)cc1	·	-1.8%	·	3.1%	·	·
COc1cc2c3c(cccc3c1)C(=O)N(CCN1CCCC1)C2=O	-10.5	19.2%	0.103µM*	14.1µM*	0.0366µM*	·
COc1ccccc1S(=O)(=O)Cc1ccc(C(=O)N2CCOCC2)o1	3.4	14.1%	-13.9%	-0.1%	-2.0%	-0.5%
Cc1cc(Oc2ccccc2)nc(-c2ccccc2O)n1	7.6	-3.5%	-19.5%	17.8%	-11.7%	-12.0%
Cc1cnc(CNc2nc(-c3c(C)noc3C)nc3ccccc23)cn1	·	·	2.4%	·	1.5%	·
OC1(c2cccnc2)CCN(Cc2ccc3c(c2)CN(Cc2cc4ccccc4s2)CCO3)CC1	·	·	16.4µM*	·	-1.7%[9.04 µM]	·
CC(=O)/C=C/c1ccc2c(c1)S(=O)(=O)N(C1CCCC1)[C@H]2CC(C)=O	·	10µM*	7.08µM*	7.08µM*	15.8µM*	·
SMILES	IL1B secr inh	HepG2 viability	TDP1 cell noCPT	TGFb SMAD3 inh	TDP1 cell CPT	S-ASM inh
COc1ccc(OC)c(C2CC(=O)c3c([nH]c(C(=O)OCC4CCCCC4)c3C)C2)c1 (configuration not stated)	·	-31.3%	?	9.0%	20.6µM*	·
COc1cc(C2c3c(-c4c(C)cc(C)cc4O)n[nH]c3C(=O)N2Cc2ccco2)cc(OC)c1OC (configuration not stated)	·	-14.1%	-26.6%	-9.2%	-29.6%	·
COc1ccc(F)cc1-c1nc(N)nc(N)n1	6.0	-15.1%	7.7%	?	-1.3%	2.9%
CC(=O)N1CCOc2cc(S(=O)(=O)NCc3ccccc3Cl)c(Cl)cc21	·	-8.6%	-25.5%	?	?	·
CC(C)(C)S(=O)N1Cc2cc(CO)cc(-c3ccccc3)c2[C@@H]1CCO (some centres not stated)	-5.3	-14.7%	?	?	?	7.5%
Cc1cc(NC(=O)Nc2nnc(N(C)Cc3ccccc3)s2)ccc1Br	·	-28.0%	?	121.4%	?	·
C=CCOn1c(=O)c(-c2ccc(F)cc2)[n+]([O-])c2ccccc21	-6.1	1.8%	-23.1%	0.6%	2.2%	4.3%
CC(C)NC(=O)NC(=O)COC(=O)c1ncc(Cl)c(Cl)c1Cl	-62.9*	1.2%	-6.5%	-10.5%	-5.4%	1.1%
COc1cc(C(=S)N2CCCC2)ccc1OS(=O)(=O)c1ccc(NC(C)=O)cc1	-27.3	-15.2%	?	-5.5%	14.6µM*	-0.2%
COC(=O)c1cc(Br)c(=O)n(CCN2CCCC2)c1	31.7	-6.9%	-19.5%	25.4%	8.7%	2.3%
Cc1ccc(NC(=O)Nc2c(C)n(C)n(-c3ccccc3)c2=O)cc1	9.3	1.3%	19.5%	6.7%	-14.4%	-2.8%
O=C(CCCN1C(=O)c2ccccc2C1=O)Nc1cccc(S(=O)(=O)NC2=NCCC2)c1	23.3	-42.1%	-4.2%	-23.2%	5.9%	4.2%
Cc1cc(O)c(C(C)C)cc1N=Cc1ccccc1O	-10.3	-36.3%	4.61µM*	?	3.66µM*	-11.2%
COc1ccccc1C1CN(CC(=O)N2CCC(N3CCOCC3)CC2)Cc2ccccc2O1 (configuration not stated)	·	·	-27.1%	·	6.8%[9.04 µM]	·
O=C(NCCCc1nc2ccccc2n1Cc1ccccc1)C1CCCCC1	·	-35.5%	16.4µM*	?	18.4µM*	·
CN(C)CCCNc1nc2cc(-c3ccc(F)cc3)sc2c(=O)n1C	-15.0	-84.5%	18.4µM*	?	18.4µM*	·

Compound activity (PubChem BioAssay)
